Assay outcomes deposited in PubChem by National Center for Advancing Translational Sciences (NCATS).
In the library only some 2.9% were active in any assay of this set; here they are far more common.
MmCpn inh: inhibitors of Methanococcus maripaludis chaperonin TRiC (MmCpn). purified Mm-Cpn ATPase, ADP Transcreener TR-FRET. Potency, µM (titrated, usually from 76.9 µM), most hits filed as inhibitors. hit rate 0.031% among 330,000; active means well fitted inhibition curve with a large enough effect; inconclusive means small, poorly fitted or top-dose-only effect; further: nearly all actives have a fitted effect of over 80% in size
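TR-FRET (320 nm excitation; 590 and 665 nm emission) reports ADP made from 10 uM ATP by 25 nM enzyme; compounds were preincubated 10 min, reaction run 30 min, both at 37°C.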
TSG101-PTAP inh: blocks PTAP/TSG101 interaction to inhibit HIV-1 budding; Q99816; Fluorescence polarization, FITC-PTAP peptide / Tsg101 binding; Potency, µM (series often up to 115 µM), most hits filed as inhibitors; 340,000 tested, under 10 active; AID 493005; active means well fitted inhibition curve with a large enough effect in the main read-out, with a control signal flat, not every such curve was filed as active; inconclusive means small, poorly fitted or top-dose-only effect, or effect the other way, or a change in a side signal; inactive means no such curve, though single readings can be large or run the other way
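FP read-out: FITC-PTAP peptide, 50 nM final, binding Tsg101 binding domain, 10 uM final; 20 min, r.t.; 10 mM HEPES pH 7.5, 0.15 M NaCl, 0.01% Tween 20, 3 mM EDTA, 0.1 mM TCEP.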
Rango release inh: prevents RanGTP from dissociating the Rango-importin beta complex; O95149+P62826; Biochemical FRET Rango-importin beta, RanGTP-induced dissociation; Potency, µM (series often up to 46.1 µM); hit rate 0.071% among 340,000; AID 540253; further: nearly all actives have a fitted effect of over 45% in size
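Rango (0.1 uM)–importin beta (0.25 uM) complex; RanGTP-RCC1 trigger; 45 min RT; CFP/YFP FRET read.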
DRD3 antagonist: antagonists of human D3 dopamine receptor; D3R cells, DiscoveRx beta-arrestin luminescence, antagonist mode; active compounds read low; max response, negative = inhibition, %; AID 652054; P35462; hit rate 2.5% among 360,000; in the data active means max response below about -50%; inconclusive means no clear call, values can overlap the other calls
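Cells plated overnight at 1500 cells/well, then exposed to library compounds with dopamine controls for 90 minutes at 37 degrees C. DiscoveRx reagent added for 30–60 minutes at room temperature; luminescence read, quantitative HTS format.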
Rango-impB inh: inhibitors of Rango-importin beta complex formation | Q14974 | Rango CFP/YFP FRET sensor + importin beta, 45 min | Potency, µM (top dose mostly 92.2 µM) | hit rate 0.031% among 340,000 | AID 540263; further: nearly all actives have a fitted effect of over 15% in size
Target sequence (Q14974 whole entry, looked up): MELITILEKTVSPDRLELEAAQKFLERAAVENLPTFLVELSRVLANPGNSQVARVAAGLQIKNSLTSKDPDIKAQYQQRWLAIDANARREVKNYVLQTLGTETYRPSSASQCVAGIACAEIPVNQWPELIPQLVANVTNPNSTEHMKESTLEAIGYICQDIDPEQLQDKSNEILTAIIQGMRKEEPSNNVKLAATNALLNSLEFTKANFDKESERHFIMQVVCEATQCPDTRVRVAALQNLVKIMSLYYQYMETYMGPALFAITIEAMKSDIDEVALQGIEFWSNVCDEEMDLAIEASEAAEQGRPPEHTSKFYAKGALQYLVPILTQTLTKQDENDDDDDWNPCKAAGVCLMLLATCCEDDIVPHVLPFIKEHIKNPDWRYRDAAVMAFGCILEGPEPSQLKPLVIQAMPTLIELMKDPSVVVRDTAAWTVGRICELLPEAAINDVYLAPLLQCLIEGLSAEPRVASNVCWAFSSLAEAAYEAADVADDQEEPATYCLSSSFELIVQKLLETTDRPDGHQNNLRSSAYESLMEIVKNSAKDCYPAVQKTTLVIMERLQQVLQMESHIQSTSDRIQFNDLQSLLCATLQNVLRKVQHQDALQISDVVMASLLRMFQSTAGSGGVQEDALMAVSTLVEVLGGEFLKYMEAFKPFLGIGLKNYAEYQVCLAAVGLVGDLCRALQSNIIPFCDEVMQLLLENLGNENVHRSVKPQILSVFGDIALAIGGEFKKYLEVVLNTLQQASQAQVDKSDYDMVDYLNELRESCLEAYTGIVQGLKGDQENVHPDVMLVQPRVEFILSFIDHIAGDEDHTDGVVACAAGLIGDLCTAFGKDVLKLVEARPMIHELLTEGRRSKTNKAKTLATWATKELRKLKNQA
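Inhibition scored from the CFP 486 nm/YFP 530 nm FRET ratio 45 min after adding 0.125 microM importin beta to 50 nM Rango biosensor preincubated 5 min with compound (room temperature, PBS with DTT, Tween-20, BSA). No-importin wells as positive control.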
DRD3 agonist: agonists of human D3 dopamine receptor; P35462; D3R DiscoveRx beta-arrestin cells, luminescence, 90 min; max activation, %; hit rate 0.58% among 410,000; in the data active means max activation above about 30%
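Agonist-mode cell screen: cells plated at 1500/well and incubated overnight at 37 °C, then exposed to library compounds for 90 min at 37 °C. Detection reagent was added for 30–60 min at room temperature, and luminescence was read.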
Hits are given with their value; . = inactive; ? = inconclusive; / = no result given; ! = a repeat was not active. Unless noted, the call rests on the fitted dose curve.

SMILES	MmCpn inh	TSG101-PTAP inh	Rango release inh	DRD3 antagonist	Rango-impB inh	DRD3 agonist
COc1ccc(-c2csc(NCCc3nc4cc(Cl)c(Cl)cc4n3CCCO)n2)cc1	/	.	.	.	.	.
CCOc1ccc(C(=O)Nc2nnc(SCc3cc(=O)n4ccccc4n3)s2)cc1	/	/	/	/	/	.
COc1ccc(CN2CCc3ccccc3C2)c(OC)c1	.	.	.	-64.9	.	.
O=C(Nc1ccccc1)c1nc[nH]c1C(=O)N1CCN(c2ccccc2)CC1	.	.	.	.	.	.
Oc1ccccc1N1CCN(c2ncnc3scc(-c4ccc(F)cc4)c23)CC1	.	.	.	.	.	.
COC(=O)c1cnn(-c2nc(OC)cc(OC)n2)c1C	.	.	.	.	.	.
CCOc1ccc(CNC(=O)CCn2nc(C)c3c(C)n(-c4ccccc4)nc3c2=O)cc1	/	/	/	/	/	.
COC(=O)COc1cccc(NS(=O)(=O)c2ccc(NC(C)=O)cc2)c1	.	.	.	-64	.	.
C=CCN1CCN(C(c2ccccc2OC)c2nnnn2C(C)(C)C)CC1 (stereo unspecified)	.	.	.	.	.	.
CCCCOc1cccc(C2c3c(-c4cc(C)ccc4O)n[nH]c3C(=O)N2CCOC)c1 (stereo unspecified)	/	/	/	/	/	42
Cc1nnc(NC(=O)c2cccc(S(=O)(=O)N3CC(c4ccccc4)CC3=O)c2)s1 (stereo unspecified)	.	.	.	.	.	67.7
O=C(NCCCN1CCOCC1)/C(=C/c1ccc(-c2cccc([N+](=O)[O-])c2)o1)NC(=O)c1ccccc1	/	/	/	.	/	.
CCOC(=O)C1CCCN(Cc2ccc3c(c2)OCO3)C1 (stereo unspecified)	.	/	.	-99.8	.	.
O=C(NCCC1CCCC1)c1cccs1	.	.	.	.	?	.
Cc1ccc2c(c1)C(c1ccccc1)N(C(=O)Cc1ccc(F)cc1)CC(=O)N2 (stereo unspecified)	/	/	/	/	/	.
CCOC(=O)CCS(=O)(=O)c1nc(-c2ccccc2)cc(C(F)(F)F)n1	.	.	.	-51	.	.
COc1ccc(OC2C(=O)N(Cc3ccc4c(c3)OCO4)C2c2sccc2C)cc1 (stereo unspecified)	.	.	.	.	.	34.4
COc1ccc(Br)cc1CNc1ccc(O)cc1	.	.	.	-66.4	.	.
COc1cccc(N2CCN(C(C)C(=O)NC34CC5CC(CC(C5)C3)C4)CC2)c1 (stereo unspecified)	.	.	.	-53	.	.
c1ccc(OCCOCCN2CCN(C(c3ccccc3)c3ccccc3)CC2)cc1	.	.	.	-77.6	.	.
COC(=O)CCS(=O)(=O)c1nc(-c2ccccc2)cc(C(F)(F)F)n1	.	.	.	-78	.	.
CN1NC(c2ccccc2)NN(C)C1=O	/	/	/	.	/	.
Clc1ccc2nc(-c3ccccn3)c(Nc3ccc4c(c3)OCO4)n2c1	.	.	.	-60	.	.
O=C(c1ccc(Br)o1)N(Cc1ccccc1)c1ccccn1	.	.	.	.	.	32.1
CCOc1ccc2nc(NC(=O)CS(=O)(=O)c3ccc(C)cc3)sc2c1	.	.	.	.	.	38
SMILES	MmCpn inh	TSG101-PTAP inh	Rango release inh	DRD3 antagonist	Rango-impB inh	DRD3 agonist
COc1ccc(-c2cc3ccccc3n2CC(O)CNCCO)cc1 (stereo unspecified)	.	.	.	.	?	.
CN(C)CCNC(=O)CNC(=S)N(CCCN1CCOCC1)Cc1cccs1	.	.	.	.	.	.
O=S(=O)(c1ccc(F)cc1)N1CCN(CCOc2ccccc2)CC1	.	.	.	?	.	.
CCOc1cccc(CN2CCN(c3cccc(C(F)(F)F)c3)CC2)c1O	.	.	.	-96	.	.
COc1ccc(CN2CCN(C(=O)c3cccs3)CC2)cc1	.	.	.	-58	.	.
Cc1nn(C)c2c1c(-c1ccccc1)cc(=O)n2Cc1ccc(F)cc1	/	/	/	/	/	31.3
COC(=O)c1c(-c2ccc(N(C)C)cc2)sc2ccc(OC)cc12	.	.	?	.	?	134.0
Cc1ccc2c(=O)cc(C(=O)Nc3ccc(S(=O)(=O)N4CCCCC4C)cc3)oc2c1C (stereo unspecified)	/	/	/	/	/	.
Cc1ccc(-n2c3nc(=O)n(C)c(=O)c-3cc3c(Cl)cccc32)c(C)c1	/	/	/	/	/	.
CCC1Nc2ncnc(N3CCCCC3)c2N(Cc2ccc(OC)cc2)C1=O (stereo unspecified)	?	.	.	-63.7!	.	.
O=C(c1cccs1)N1CCN(CCCc2ccccc2)CC1	.	.	.	-65	.	.
COC(=O)c1ccc(OCC2c3cc(OC)c(OC)cc3CCN2C(=O)c2ccccc2F)cc1 (stereo unspecified)	/	/	/	/	/	.
OC(CSc1ccc(F)cc1)CN1CCN(c2ccccc2)CC1 (stereo unspecified)	.	.	.	-72.3	.	.
Cc1cccc(OCCCn2c(CCNC(=O)C3CCCCC3)nc3ccccc32)c1	/	/	/	/	/	.
COc1ccc(C2CC(O)(c3ccccc3)Oc3cc(OC)c(OC)c(OC)c32)cc1 (stereo unspecified)	.	.	.	.	?	.
Cc1ccc(CNC(=O)c2ccc3c(c2)c(C)c(C)n3Cc2ccc(Cl)cc2)o1	/	/	/	/	/	.
Cc1ccc2nc(CSc3nnc(NC(=O)COc4ccccc4)s3)cc(=O)n2c1	/	/	/	/	/	.
CCOC(=O)C1(C)/C(=N/Nc2cccc(Cl)c2)C(=O)C(=O)N1c1ccccc1 (stereo unspecified)	.	.	.	-75.0	.	.
COCCCN1C(=O)c2[nH]nc(-c3cc(C)ccc3O)c2C1c1ccc(F)cc1 (stereo unspecified)	/	/	/	/	/	.
Cc1nc2nc(C)n(CCN3CCOCC3)c(=O)c2c(-c2cccc([N+](=O)[O-])c2)c1C(=O)CCCCCCCCCCN1CCC(c2ccccc2)(c2ccccc2)CC1	/	.	.	-93	.	.
CCOc1ccc(/C(O)=C2/C(=O)C(=O)N(c3ncccn3)C2c2ccccc2)cc1 (stereo unspecified)	.	.	.	.	.	.
CCOC(=O)C1CCCN(Cc2ccc(OCc3ccccc3)cc2)C1 (stereo unspecified)	.	.	.	-61.1	.	.
COc1cccc(CN2CCN(c3cccc(C(F)(F)F)c3)CC2)c1OC	.	/	.	-73	.	.
Cc1ccccc1S(=O)(=O)N1[C@@H](c2ccc(Br)cc2)C(C(=O)O)=CC[C@H]1c1ccc(Cl)cc1	.	.	.	.	.	.
N/C(=N\OC(=O)c1ccccc1Br)c1cccc([N+](=O)[O-])c1	.	.	.	.	.	.
COc1ccc(CNCCCSc2nnnn2-c2ccccc2)cc1	/	/	/	/	/	.
CCc1nn(C(C)C(=O)NCCN2CCN(c3cccc(C)c3C)CC2)c(=O)c2cc3occc3n12 (stereo unspecified)	.	.	.	-59	.	.
